What all share (assay): PBM binding z-score (relative to random genomic background probes); higher = stronger binding; sequences stand for … in GC…GCGATTGACAGCGTAGAATGAAGG
In experiment [1] the test system is FXR:RXRa (NR concentration 270 nM, RXRa partner concentration 90 nM). The gist of the method: (§1)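 On custom Agilent 4×180K arrays, double-stranded probes with 34-nt variable regions carried direct-repeat seeds, single-nucleotide variants, half-site ablations or random human genomic background. Ligand-free nuclear receptor dimers were applied for 1 h, and binding was read with antibodies against each partner (one per run). Binding z-scores come from regression-normalized fluorescence, with the random background probes as reference.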

The subject of experiment [2] is LXRa:RXRa (NR concentration 270 nM, RXRa partner concentration 90 nM). The gist of the method: as §1
The test system of experiment [3] is LXRa homodimer (NR concentration 270 nM). An outline of the steps: as §1
Experiment [4] has as its system LXRb:RXRa (NR concentration 270 nM, RXRa partner concentration 90 nM). The gist of the method: as §1
The subject of experiment [5] is LXRb homodimer (NR concentration 270 nM). The gist of the method:
as §1

For experiment [6], the system named is PPARa:RXRa (NR concentration 270 nM, RXRa partner concentration 90 nM). The gist of the method:
as §1

In experiment [7] the test system is PPARg:RXRa (NR concentration 180 nM, RXRa partner concentration 90 nM). The gist of the method: as §1
For experiment [8], the system named is PPARg:RXRa 270nM:90nM, anti-RXR (NR concentration 270 nM, RXRa partner concentration 90 nM). An outline of the steps: as §1
Experiment [9] deals with PPARg:RXRa 30nM:10nM, anti-RXR (NR concentration 30 nM, RXRa partner concentration 10 nM). An outline of the steps:
as §1

Experiment [10] deals with PPARg:RXRa 90nM:30nM, anti-RXR (NR concentration 90 nM, RXRa partner concentration 30 nM). An outline of the steps: as §1
Experiment [11] relates to PPARg:RXRa DBDmut IVT, anti-RXR (DBD mutation: RXRa K156A/R161A, NR concentration 270 nM, RXRa partner concentration 90 nM). The gist of the method:
as §1

Experiment [12] deals with PPARg:RXRa IVT, anti-PPARg (NR concentration 270 nM, RXRa partner concentration 90 nM). An outline of the steps: as §1
The test system of experiment [13] is PPARg DBDmut:RXRa IVT, anti-PPARg (DBD mutation: PPARg1 K132A/R137A, NR concentration 270 nM, RXRa partner concentration 90 nM). An outline of the steps:
as §1

In experiment [14] the test system is PPARg DBDmut IVT, anti-PPARg (DBD mutation: PPARg1 K132A/R137A, NR concentration 270 nM). An outline of the steps: as §1
For experiment [15], the system named is PPARg homodimer (NR concentration 180 nM). An outline of the steps:
as §1

The subject of experiment [16] is PXR:RXRa (NR concentration 270 nM, RXRa partner concentration 90 nM). The gist of the method:
as §1

The test system of experiment [17] is PXR homodimer (NR concentration 270 nM). An outline of the steps:
as §1

Experiment [18] concerns RARa:RXR (NR concentration 270 nM, RXRa partner concentration 90 nM). An outline of the steps:
as §1

Experiment [19] concerns RARa homodimer (NR concentration 270 nM). An outline of the steps: as §1
In experiment [20] the test system is RARb:RXRa (NR concentration 270 nM, RXRa partner concentration 90 nM). An outline of the steps: as §1

On to GCAGACAGGTGAAACGCAGGTAACTGAGGGTGGC, for which the PBM binding z-score in experiment [1] was -0.0768; in experiment [2], -0.241; in experiment [3], -0.455; in experiment [4], -0.345; in experiment [5], -0.944; in [6] it was 0.632. For the same sequence, the PBM binding z-score in experiment [7] is 0.492; in experiment [8], -0.236; in experiment [9], -0.698; in experiment [10], -0.467; in experiment [11], 0.757; in experiment [12], 0.578. Moreover, the PBM binding z-score was 0.338 in experiment [13]; -0.375 in experiment [14]; -0.52 in experiment [15]; -0.257 in experiment [16]; -0.434 in experiment [17]; 0.257 in [18]. Further, the figures for the PBM binding z-score in experiment [19] and in experiment [20] were -0.289 and 0.65, respectively.
Regarding ATATGTAGGTTATCAGGTCATTCAGTTTGCGCAT, the PBM binding z-score came out at 3.19 in experiment [1]; 3.57 in experiment [2]; 4.4 in experiment [3]; 2.93 in experiment [4]; 1.68 in [5]; 4.62 in [6]. For the same sequence, the PBM binding z-score in [7] was determined as 7.23; in experiment [8], 5.99; in [9], 4.05; in experiment [10] it was 5.54; in [11], 7.41; in [12], 7.44. Further, the PBM binding z-score in [13] was 1.79; in experiment [14], 2.79; in [15], 2.91; in experiment [16], 3.44; in experiment [17], 9.35; in experiment [18], 3.2. Further, the PBM binding z-score in experiment [19] was 2.11; in experiment [20], 2.86.
On to TAGCCTAGGTCATGGGCCAGTATACCACGCGAAC, for which the PBM binding z-score in experiment [1] is 4.32; in experiment [2], 3.28; in experiment [3] it was 0.195; in experiment [4], 2.24; in experiment [5], -0.333; in experiment [6], 4.04. Also, the PBM binding z-score turned out to be 3.78 in [7]; 3.66 in experiment [8]; 0.829 in experiment [9]; 2.59 in experiment [10]; 1.08 in experiment [11]; 2.99 in experiment [12]. Moreover, the PBM binding z-score was 0.0326 in [13]; -0.324 in experiment [14]; 1.77 in [15]; 1.62 in [16]; -0.133 in experiment [17]; 2.54 in [18]. In addition, the PBM binding z-score in experiment [19] is -0.386; in experiment [20], 3.7.
Regarding CAAACTAGGTCAAGATCAAAGTCGGTTTGTGCCA, the PBM binding z-score is 3.58 in [1]; 2.31 in experiment [2]; 0.143 in experiment [3]; 1.67 in experiment [4]; 0.237 in [5]; 4.66 in [6]. The PBM binding z-score in experiment [7] was found to be 7.62; in experiment [8] it was 6.55; in experiment [9], 4.29; in experiment [10], 6.19; in experiment [11], 8.24; in [12], 8.61. The PBM binding z-score in experiment [13] was 5.86; in experiment [14], 4.95; in experiment [15], 2.34; in [16] it was 1.31; in [17], -0.0944; in experiment [18] it was 2.05. Besides, the values for the PBM binding z-score in [19] and in experiment [20] were 0.622 and 4.02, respectively.
Consider CCTTACGGGTCACTCCAGGTTATACCATCGGAGT, for which the PBM binding z-score was 4.89 in experiment [1]; 7.62 in experiment [2]; 2.1 in experiment [3]; 5.35 in experiment [4]; 0.431 in experiment [5]; 4.44 in experiment [6]. Further, the PBM binding z-score was 3.61 in [7]; 3.66 in [8]; 1.11 in experiment [9]; 2.42 in experiment [10]; 2.28 in experiment [11]; 3.61 in [12]. The PBM binding z-score in [13] was 0.661; in [14], -0.4; in experiment [15], 1.69; in [16], 5; in experiment [17] it was 0.455; in experiment [18] it was 3.74. For the same sequence, the PBM binding z-score came to 0.133 in [19] and 3.68 in experiment [20].
Regarding CGTCCAAGGTCAAAGCTAGGTCAGTGAAAGCATT, the PBM binding z-score in [1] turned out to be 7.24; in experiment [2] it was 5.98; in [3] it was 2.25; in experiment [4], 4.54; in experiment [5], 1.44; in [6], 5.65. The PBM binding z-score stood at 4.63 in experiment [7]; 5.54 in experiment [8]; 1.86 in experiment [9]; 4.09 in experiment [10]; 3.82 in experiment [11]; 4.33 in experiment [12]. For the same sequence, the PBM binding z-score in experiment [13] was 0.45; in [14], -0.526; in [15], 5.95; in experiment [16], 5.09; in experiment [17] it was 1.62; in experiment [18], 6.21. In addition, the PBM binding z-score in experiment [19] came to 1.19; in experiment [20] it was 5.31.

For the origin of these results see the supplement of paper PMC6555819.
